PubChem BioAssay AID1903 (Southern Research Specialized Biocontainment Screening …, 2009)
Several values for one entry are separate records, joined by “and”; a condition that tells them apart may be missing. Equal values may be shown once. Out of some 310,000 compounds screened, about 1,200 (0.39%) were called active. The rule behind the calls is not given here. A selection follows. Potency and affinity values are given separately.

Each compound was assayed against Large T antigen (Simian virus 40) (UniProt P03070) (assay: SV40 large T antigen inhibitors, biochemical (AID 1903)). Conditions: SV40 large T antigen ATPase/helicase inhibition assay; at 20 µM; hits give high values.
Sequence of Large T antigen (Simian virus 40) (P03070 whole entry, looked up): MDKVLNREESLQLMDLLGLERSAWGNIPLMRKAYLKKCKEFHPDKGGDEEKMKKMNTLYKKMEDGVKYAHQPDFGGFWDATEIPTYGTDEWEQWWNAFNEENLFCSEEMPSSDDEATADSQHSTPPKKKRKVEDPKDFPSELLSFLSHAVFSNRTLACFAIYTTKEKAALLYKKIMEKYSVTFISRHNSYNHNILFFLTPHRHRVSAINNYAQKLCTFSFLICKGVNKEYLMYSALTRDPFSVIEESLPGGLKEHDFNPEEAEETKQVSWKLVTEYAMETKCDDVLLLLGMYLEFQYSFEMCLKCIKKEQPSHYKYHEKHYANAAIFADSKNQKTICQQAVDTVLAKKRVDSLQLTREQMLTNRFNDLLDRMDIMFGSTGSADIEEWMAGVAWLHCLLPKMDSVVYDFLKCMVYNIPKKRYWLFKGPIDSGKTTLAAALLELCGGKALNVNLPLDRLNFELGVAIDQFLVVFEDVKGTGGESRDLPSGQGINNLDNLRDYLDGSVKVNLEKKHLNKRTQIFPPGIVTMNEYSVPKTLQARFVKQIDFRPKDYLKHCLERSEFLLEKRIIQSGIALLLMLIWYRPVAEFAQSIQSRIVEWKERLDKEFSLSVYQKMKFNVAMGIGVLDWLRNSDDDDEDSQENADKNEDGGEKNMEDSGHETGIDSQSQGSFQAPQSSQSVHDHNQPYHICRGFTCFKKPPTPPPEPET

inhibition, inactive:
CC(CCc1ccccc1)C(=O)NO (stereo not given) -1.59%
Cc1cc(NC(=O)c2cccc(S(=O)(=O)Nc3cccc(C(=O)O)c3)c2)no1 12.5%
CCOc1ccc(N2C(=O)CC(N3CCN(C(=O)CN4CCCC4)CC3)C2=O)cc1 (stereo not given) 15.8%
CN(C)CCN(C(=O)c1ccc(S(=O)(=O)N(C)C)cc1)c1nc2cc3c(cc2s1)OCCO3 3.41%
Cc1cccc(C(=O)N[C@H](C(=O)NCCc2ccc(S(N)(=O)=O)cc2)C(C)C)c1 9.44%
CCCC(c1nnnn1CS(=O)(=O)c1ccc(C)cc1)N1CCC(C(N)=O)CC1 (stereo not given) 1.94%
CCOc1ccc(NC(=O)CCn2ccnc2)cc1 2.19%
O=C(CCCCCN1C(=O)c2ccccc2C1=O)NCCc1nc2ccccc2[nH]1 5.03%
COc1ccc(Nc2nc(N3CCN(S(=O)(=O)N(C)C)CC3)nc3ccccc23)cc1 6.91%
COc1ccc(-c2nc(-c3cccs3)c(-c3cccs3)[nH]2)cc1OC 8.77%
Oc1ccc(/C=N/Nc2cccc(Cl)n2)c(O)c1 21.8%
Oc1ccc(/C=N/Nc2ccnc3cc(Cl)ccc23)c(O)c1 8.76%
Fc1ccc(/C=N/Nc2nccnc2Cl)cc1 8.81%
Clc1nccnc1N/N=C/c1ccc(Br)cc1 0.07%
Oc1ccccc1/C=N/Nc1nccnc1Cl 0.02%
COc1ccc(/C=N/Nc2nccnc2Cl)c(OC)c1 5.32%
Cc1cc(C)c(C)c(S(=O)(=O)N2CCSCC2)c1C 8.62%
N#Cc1c(NC(=O)COC(=O)c2ccc(F)cc2)sc2c1CCC2 1.58%
O=C(CSc1nc2c(cnn2-c2ccccc2)c(=O)[nH]1)N1CCCCC1 24.9%
COc1ccc(/C=C(\NC(=O)c2ccc(OC)cc2)C(=O)NC(CCSC)C(=O)O)cc1 (stereo not given) 9.06%
O=C(Nc1ccccc1)C1CCN(S(=O)(=O)c2ccc3c(c2)OCCO3)CC1 20.4%
CCCCn1c(SCC(N)=O)nnc1-c1ccco1 8.33%
NC(=O)CSc1nnc2ccc(-c3ccco3)nn12 16.6%
O=C(COc1cccnc1[N+](=O)[O-])c1c[nH]c2ccccc12 21.6%
Cc1cc(C)c(C(=O)COc2cccnc2[N+](=O)[O-])cc1C -4.61%
COc1ccc(C2OCC3(O)C(c4ccc(OC)c(OC)c4)OCC23)cc1OC (stereo not given) 4.9%
CCN(CC)c1ccc(/C=N/NS(=O)(=O)c2cccc([N+](=O)[O-])c2)cc1 10.4%
O=[N+]([O-])c1cccc(/C=N/NS(=O)(=O)c2ccccc2)c1 9.33%
C/C(=N\NS(=O)(=O)c1ccc([N+](=O)[O-])cc1)c1c[nH]c2ccccc12 34%
COc1ccc(/C=N/NS(=O)(=O)c2ccccc2)cc1OC 13.2%
Cc1ccc(S(=O)(=O)N/N=C/c2ccccc2O)cc1[N+](=O)[O-] 12.5%
C/C(=N/NS(=O)(=O)c1ccccc1)c1c[nH]c2ccccc12 31.3%
CN(C)c1ccc(/C=N/NS(=O)(=O)c2ccc(Br)cc2)cc1 24.5%
COc1cc(/C=N/NS(=O)(=O)c2ccc(C)c([N+](=O)[O-])c2)cc([N+](=O)[O-])c1O 24.7%
Cc1ccc(C(c2c(C)[nH][nH]c2=O)c2c(C)[nH][nH]c2=O)cc1[N+](=O)[O-] 20.9%
COC(=O)c1cccc(-n2c(C)cc(C=O)c2C)c1C 17.4%
NC(=O)C1CCN(C(=O)c2ccc(Oc3ccccc3)cc2)CC1 13.6%
COC(=O)c1c(S(N)(=O)=O)c2ccccc2n1C 21.9%
Nc1nccnc1C(=O)OCC(=O)N1CCN(S(=O)(=O)c2ccc(Cl)cc2)CC1 15.7%
CC1=NN(c2ccccc2)C(=O)C1N=Nc1ccc(C)cc1 (stereo not given) -3.33%
CC1=NN(c2ccccc2)C(=O)C1c1ccccc1 (stereo not given) 31.6%
CCOc1ccccc1NC(=O)COC(=O)CSc1ccc(Cl)cc1 -3.03%
COc1cccc(-c2nn(C)c3sc(C(=O)NCc4ccco4)cc23)c1 16.5%
CCn1c(-c2cc(OC)c(OC)c(OC)c2)n[nH]c1=S 8.67%
COc1cc(-c2nc(N)n[nH]2)cc(OC)c1OC 3.91%
O=C(CNC(=O)c1ccccc1)OCCCOC(=O)CNC(=O)c1ccccc1 8.32%
Cc1cc(C)c(C)c(S(=O)(=O)N2CCN(C(=O)c3ccco3)CC2)c1C 30.6%
O=C(O)c1ccc(-c2nc(-c3ccccc3)c(-c3ccccc3)[nH]2)cc1 13.6%
Fc1ccc(-c2nc(-c3cccs3)[nH]c2-c2ccc(F)cc2)cc1 0.16%
Cn1c(Cc2ccccc2)nnc1SCC(=O)NC1CC1 5.03%
Cc1cc(C)nc(SCCN(C)C)n1 21.5%
Cc1cc(C)nc(SCSc2nc(C)cc(C)n2)n1 1.38%
N#CC1=C(N)C2=CCCC[C@H]2[C@H](c2ccccc2)C1(C#N)C#N 10.5%
N#CC1=C(N)C2=CCCC[C@H]2[C@H](c2ccc(Br)cc2)C1(C#N)C#N 29.5%
CCOC(=O)C1=C(O)/C(=C\c2cccs2)N=C1C 10.2%
CCOC(=O)C1=C(O)/C(=C\c2cccc(OC)c2)N=C1C 4.85%
COC(=O)C1=C(O)/C(=C\c2cc(C)n(-c3ccccc3F)c2C)N=C1C 8.75%
COC(=O)C1=C(O)/C(=C\c2cc(C)n(-c3ccccc3C)c2C)N=C1C 21.4%
Cc1nc2ccccc2c(C)c1CC(=O)N(C)CC(=O)Nc1cccc(F)c1 6.37%
Cc1noc(C)c1C(=O)Nc1nc2ccc(Cl)cc2s1 13.7%
Cc1cc(C)nc(SCC(=O)N2CCCCC2)n1 24.1%
O=C1CCCC(=O)N1c1ccc(O)cc1 12.2%
O=C1c2ccc3c4c(ccc(c24)C(=O)N1c1ccc(O)cc1)C(=O)N(c1ccc(O)cc1)C3=O 2.8%
O=C(NC1CC1)C1=C[C@@H](c2ccccc2)C[C@@H](OCCCCO)O1 5.56%
COc1cc(/C=C(\C#N)C(=O)Nc2cccc(C(=O)O)c2)ccc1OCc1ccc(F)cc1 -17.7%
Cc1c(C(=O)NN)[nH]c2ccc([N+](=O)[O-])cc12 7.05%
CCOC(=O)C1(CCc2ccccc2)CCN(C(=O)c2cccc(C)n2)CC1 4.43%
CCc1nnc(NS(=O)(=O)c2ccc(NC(=O)c3cccc4ccccc34)cc2)s1 11.1%
CCc1nnc(NS(=O)(=O)c2ccc(NC(=O)c3cc4ccccc4oc3=O)cc2)s1 -3.35%
O=C(c1cc(-c2ccccc2Cl)nc2ccccc12)N1CCC1 8.29%
O=C1N/C(=N/S(=O)(=O)Cc2ccccc2)S/C1=C/c1ccc2c(c1)OCO2 22.1%
COc1ccc(C(=O)C[n+]2cccc(C(N)=O)c2)cc1 1.66%
Cc1cc(O)ccc1C1(c2ccc(O)cc2C)OC(=O)c2ccccc21 4.57%
O=C1OC(c2ccc(O)cc2)(c2ccc(O)cc2)c2ccccc21 9.29% and 0.77%
COCCNC(=O)c1c[nH]n2c(=O)cc(C3CCN(C(=O)OC(C)(C)C)CC3)nc12 6.9%
CCN1CCN(c2ccc(NC(=O)c3cccc(OCc4ccccc4)c3)cc2)CC1 8.98%
O=C1C2C3C=CC(CC3)C2C(=O)N1/N=C/c1ccc(O)cc1 (stereo not given) 22.8%
COc1cc(/C=N/N2C(=O)C3C4c5ccccc5C(c5ccccc54)C3C2=O)ccc1O (stereo not given) 19.2%
O=C1C2C3C=CC(CC3)C2C(=O)N1/N=C/c1ccccc1O (stereo not given) -0.603%
COc1ccccc1/C=N/N1C(=O)C2C3C=CC(CC3)C2C1=O (stereo not given) 5.91%
O=C(CSc1nnnn1C1CCCC1)Nc1ccccc1F 14%
COC(=O)c1sc(-c2cccs2)cc1N 20%
CC(=O)Nc1nnc(SCc2ccc(C(=O)Nc3ccccc3F)cc2)s1 5.26%
CC1(C)CC(=O)C(N=Nc2ccc(-c3ccccc3)cc2)=C(O)C1 28.9%
Oc1ccc(N=Nc2ccccc2)cc1 18.4%
O=C(O)c1ccccc1C(=O)Nc1ccccc1NC(=O)c1ccccc1C(=O)O 5.06%
O=C(NC1=NN(c2ccccc2)CC1)Nc1ccccc1F -6.18%
CCCSc1oc(-c2ccco2)nc1S(=O)(=O)c1ccccc1 1.06%
COc1cc(SC)ccc1C(=O)NCCc1c[nH]c2ccccc12 8.89%
CC(C)(C)NC(=O)CSCc1c(Cl)cccc1Cl 3.06%
N#Cc1c(-c2ccc(Cl)cc2)c2c([nH]c1=S)CCCC2 25.6%
COc1ccc(-c2c3c([nH]c(=S)c2C#N)CCC3)cc1 34.4%
COc1ccc(OC)c(-c2c3c([nH]c(=S)c2C#N)CCCC3)c1 20.7%
N#Cc1c(-c2ccncc2)c2c([nH]c1=S)CCCC2 16.1%
O=C(CN1C(=O)/C(=C/c2ccc(C(F)(F)F)cc2)Sc2ccccc21)NCCCN1CCOCC1 6.23%
